The results in this text go back to PubChem BioAssay AID651899 (Broad Institute, 2012).

Structures are written as SMILES. Measured potencies and affinities stand elsewhere. Active and inactive are the calls of the source. How the calls were made is not given here.

The experiment can be described thus: HEK293 cell viability loss – plate reader, cherry-pick, cytotoxicity control, dose response (AID 651899).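 Further: cells exposed to compound for 48 hours.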 The settings on record: series mostly up to 26 µM; activity change, negative = cytotoxicity: at the top concentration.
As to `O=C(O)CSc1ncnc2scc(-c3ccc(Br)cc3)c12`, the “activity change, negative = cytotoxicity” value was -12.5% (inactive).

On to `O=C(CSc1nc2c(c(=O)n1-c1ccccc1)SCC2)N1CCN(c2ccccc2)CC1`, for which the “activity change, negative = cytotoxicity” value was 2.08% (inactive).

Turning to `CCc1nn(CC(=O)N2CCN(Cc3ccc4c(c3)OCO4)CC2)c(=O)c2cc3occc3n12`, the “activity change, negative = cytotoxicity” value was 7.76% (inactive).

Regarding `C=CCn1c(SCc2c(C(=O)OC)sc(N)c2C(=O)OC)nnc1-c1ccc(Br)cc1`, the “activity change, negative = cytotoxicity” value is -6.79% (inactive).

For the compound `CCOC(=O)c1c(N)sc(C(N)=O)c1C`, the “activity change, negative = cytotoxicity” value is 28.2% (inactive).

For `COC(=O)C1CCN(C(c2ccc(OC)c(OC)c2)c2sc3nc(C)nn3c2O)CC1` (stereo unspecified), the “activity change, negative = cytotoxicity” value is 35.7% (inactive).

Regarding `C/C=C(/C)C(=O)OC(C)(C)[C@@H]1Cc2c(ccc3ccc(=O)oc23)O1`, the “activity change, negative = cytotoxicity” value was 2.27% (inactive).

On to `COc1ccc(C(=O)Nc2cccnc2)cc1OC`, for which the “activity change, negative = cytotoxicity” value was -16.8% (inactive).

Turning to `COc1ccc(Cc2c(-c3ccc(OC)c(OC)c3)nc3ccc(C)cn23)c(C)c1`, the “activity change, negative = cytotoxicity” value is 2.2% (inactive).

For `O=C(c1ccc(S(=O)(=O)Nc2ccccc2F)cc1)N1CCN(c2ccccc2O)CC1`, the “activity change, negative = cytotoxicity” value is -14.3% (inactive).

Turning to `O=C(Nc1cccnc1)c1ccc(N2CCCC2)c([N+](=O)[O-])c1`, the “activity change, negative = cytotoxicity” value was 23.8% [at 12 µM] (inactive).

With `CCOCCCNC(=O)CSc1nc2nc(C)c(Cc3ccccc3)c(C)n2n1`, the “activity change, negative = cytotoxicity” value was -19.2% (inactive).

With `O=C(Nc1cccnc1)c1ccc(N2CCOCC2)c([N+](=O)[O-])c1`, the “activity change, negative = cytotoxicity” value is 25.2% (inactive).

For `CC(=O)c1ccc(C(=O)N2CCCC(C(=O)c3ccc(Cl)cc3)C2)s1` (stereo unspecified), the “activity change, negative = cytotoxicity” value is -0.878% (inactive).

With `Cc1nn(CCC(=O)O)c2nc(-c3cccnc3)cc(C(F)(F)F)c12`, the “activity change, negative = cytotoxicity” value was -7.73% (inactive).

Take `CC(C)n1c(N2CCN(C(=O)c3cccs3)CC2)nc2ccccc21`: the “activity change, negative = cytotoxicity” value was 12.8% (inactive).

Consider `CN1CCN(c2ncnc3c2[nH]c2ccc(F)cc23)CC1`, for which the “activity change, negative = cytotoxicity” value is 13.6% (inactive).

For the compound `Cc1cc(/C=C(/C#N)C(=O)Nc2ccccc2)c(C)n1-c1cccnc1`, the “activity change, negative = cytotoxicity” value was -20% (inactive).

Regarding `CCN(CC)CCNC(=O)c1cn(CC)c2ccc(S(=O)(=O)N3CCc4ccccc4C3)cc2c1=O`, the “activity change, negative = cytotoxicity” value is -10.8% (inactive).

As for `COc1ccc(NC(=O)c2ccc(-n3cncn3)c([N+](=O)[O-])c2)cc1OC`, the “activity change, negative = cytotoxicity” value is 12.8% (inactive).

Take `COc1cccc(NC(=O)CCC2CCN(C(=O)c3ccc(C(C)=O)s3)CC2)c1`: the “activity change, negative = cytotoxicity” value was 11.9% (inactive).

In the case of `CC(=O)N1CC[C@@H]2[C@@H](CO)N(C)c3ccc(-c4cccc(F)c4)cc3[C@@H]21`, the “activity change, negative = cytotoxicity” value was -9.59% (inactive).

As to `O=C(Nc1ccc(F)c(F)c1)C1CCN(S(=O)(=O)c2cccs2)CC1`, the “activity change, negative = cytotoxicity” value was -28.7% (inactive).

For `CCCc1cc(=O)oc2c3c(cc(OCC(=O)NCCCn4ccnc4)c12)OC(C)(C)CC3`, the “activity change, negative = cytotoxicity” value is -17.5% (inactive).

`Cc1ccc(Cc2c(C)nc3nc(SCC(=O)NCCCN4CCCCC4)nn3c2C)cc1`: the “activity change, negative = cytotoxicity” value was 20.8% (inactive).

Consider `COCCNC(=O)C[C@@H]1CC[C@@H]2[C@@H](COc3ccc(NC(=O)Nc4cccc(F)c4)cc3C(=O)N2C)O1`, for which the “activity change, negative = cytotoxicity” value was 19.7% [at 23.5 µM] (inactive).

`Cc1ccc(S(=O)(=O)N(C)C)cc1NC(=O)CSc1nncs1`: the “activity change, negative = cytotoxicity” value is 27.5% (inactive).

In the case of `CC(=O)c1ccc(N2CCN(c3ncccn3)CC2)c([N+](=O)[O-])c1`, the “activity change, negative = cytotoxicity” value was 16.1% (inactive).

As to `O=C1CCCc2c1cc(C(=O)NCCCN1CCOCC1)c(=O)n2-c1ccc(Cl)cc1`, the “activity change, negative = cytotoxicity” value was -31.2% (inactive).

As to `CCC(CO)Oc1cc(NC(=O)c2cccc(F)c2)c2ncn(C(C)C)c2c1` (stereo unspecified), the “activity change, negative = cytotoxicity” value is 8.15% (inactive).

Consider `CCN1[C@H](C(=O)NCc2ccccc2)[C@@H](CO)[C@@H]2Cn3c(ccc(-c4cccnc4)c3=O)[C@@H]21`, for which the “activity change, negative = cytotoxicity” value was 12.6% (inactive).

For `CCOC(=O)CNC(=O)c1sc2ncnc(N3CCc4ccccc4C3)c2c1C`, the “activity change, negative = cytotoxicity” value is 4.6% (inactive).

On to `Cc1c2cnn(CC(=O)NCc3ccccn3)c(=O)c2c(C)n1Cc1ccc(Cl)cc1`, for which the “activity change, negative = cytotoxicity” value is 26.4% (inactive).

Turning to `CN1c2ccc(-c3cccc(F)c3)cc2[C@H]2[C@H](CCN2C(=O)C2CC2)[C@H]1CO`, the “activity change, negative = cytotoxicity” value is 29% [at 12 µM] (inactive).

As to `CCc1c(C)nc2ncnn2c1Nc1ccc(C#N)c(Cl)c1`, the “activity change, negative = cytotoxicity” value is -0.614% (inactive).

Turning to `CC(=O)c1ccc(NC(=O)CN2CCN(c3ccccc3)CC2)cc1`, the “activity change, negative = cytotoxicity” value is -22.7% (inactive).
